# Results taken from the supplement of paper PMC6555819.
# Test system: VDR:RXRa (NR concentration 270 nM, RXRa partner concentration 90 nM)
# Assay: PBM binding z-score (relative to random genomic background probes); higher = stronger binding; sequences stand for … in GC…GCGATTGACAGCGTAGAATGAAGG
# Procedure: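 Protein-binding microarray (Agilent 4x180K custom design, double-stranded 60-nt probes: 5' GC cap, 34-nt variable region, 24-nt constant primer region; full probe sequence given). Purified or IVT nuclear receptor:RXRα heterodimers (3:1 NR:RXRα, mostly 270:90 nM) or homodimers were incubated for 1 h in PBS with 2% milk and no ligand, then detected with Alexa488 antibodies. Fluorescence from o1-orientation probes (~5 replicates averaged) was converted to z-scores against 500 random hg19 background probes. Variable regions are seed direct-repeat (DR0–DR5) sites, all their single-nucleotide variants and half-site ablations.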
row,Sequence,PBM binding z-score
1,TGAATGAGGTTCAAGATCAGGGAACGTGGCGTCG,1.56
2,ATACCAAGGTGATCGTGAGGTCGTTAATACTAAC,3.1
3,TAGACTAGGTCATTGGGCCAGTATAGTACGCATC,1.93
4,CTAACTAGGTCAAGGACAGTGAATCTCCGCACGC,1.3
5,CCTATTGGGCCATCAGGTCATTGATATCAACGTT,2.12
6,GGAACCAGGGCAAAGTTGATAGCATCTGTCGACG,0.607
7,CTAGCAAGGTGAACAAGGTCGTTGATTACTATTC,6.05
8,AGAATGAGGTTAAGATGAGGGAAACAGAATACAT,1.43
9,ACTATTAGATGAGACGAGGGCAACCGATAGGTTG,0.421
10,TCTAGTTGGTCAAAGGTCACACATTCGAAATGCG,5.09
11,CCTTACGGGTCACGAGGTTATACCACGACGAGCG,5.37
12,TCTGCTAGGTCAGCGATGGTCAGCTAATCTGCTA,0.126
13,ACAGACAGGTGAATGAAGGTAACTCAGCTGGACG,-0.131
14,CAGCCTAGGTCAGGGCCAGTTTAGGAGGAACGTT,0.723
15,TCAGCTAGGTCAACGATGGTCAGCTAATCTGCTA,1.53
16,GCGACTGGGCCATCAGCAGGTTACCATAACTTAA,-0.599
17,AGCCAAAGTTCACTAGGTAACGTAAGATTCAGCT,3.41
18,GCGACTGGGGCAAAGCAGATTACCATAAGGTTGG,-0.591
19,CCTACTGGGCCACGAAAGGTCATTCATTCAGTGA,4.43
20,TCTGCTAGGTCAACGATGGGCAGCTAATCTGCTA,0.993

row,Sequence,PBM binding z-score
1,GCTCGGAGGACAACGTCAGAGCTTTGTCCGTAGA,-0.935
2,CGAACGAGGGCATGAGTTGAGAGCAAATGCCGAT,1.01
3,TGTCAAAGTTCAGAGGTAACGTAAGTATCCACAC,3.36
4,GCTATTAGTTGAAACGGCAACCGAATGATTCTCG,-0.413
5,ACTCGGAGGACAAGGGTCAGAGCTACGCCAGTGA,1.91
6,GGAACGAGGGGAAGTTGATAGCAGAGTTTGATGG,-0.234
7,GCTACTGGGGCAAAGCAGGTTACCATAAGGTTGG,0.028
8,GCTTGTAGGTCAAGGTTAAGAAAGACTAAGCTAA,2.3
9,TCGAGTCGGTTAGTCGGGGCATTCAGCCAACATA,0.217
10,TCGAGTAGGTTACCAATGGGGCATTCACCTTTCT,0.284
11,CCGACTGGGGGATAAGGTTACCATAAGCCAGCCC,0.902
12,AATACAGGGTCACTAGGCCACAGTAGGTACGAAT,4.27
13,CCAGACAGGTGAGAAGGTAACACAGCCTCGATTA,0.086
14,GGAACGAGGGAATTCGAGTTGATAGCATGGCGAT,-0.217
15,ATCTCTAGGTAGAGTTCAGTGAAAGATCGATAGA,2.38
16,CGAACTAGGTCACTGACAGGACAGTGAATAGTAA,1.77
17,GATACAGGGTCAAGGCAAGAGTACGCGTATTGAT,4.62
18,CCTACTGGGCCAAAGGTCATGGATTCCAATGCTC,4.85
19,ATTTCTAGGTAACAAGTTCAGTGAAAGAGAGGAC,2.56
20,TCATATTGGTAAAGGTGAAAGTCGAACGATATGA,0.612
